The molecules below were run on T1, LKB1. Details: concentration: 1 μM, replicates: in singlicate; n = 1.
T1 construct: gene STK11
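Also: KINOMEscan kinase panel screen.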

Q: For `CN1C(=O)C(Nc2ccc(Cl)c(C(=O)O)c2)=C(c2ccc(Cl)cc2)C1=O` [SB-404290], which “%Inh” value is on record?
A: The value was 18%.

Q: Which “%Inh” value does the source give for `Cc1nnc(-c2ccc3occ(-c4ccc(S(C)=O)cc4)c3c2)[nH]1` (stereo not shown) here?
A: The value was 23%.

Q: Which “%Inh” value does the source give for `Clc1cc(Cl)cc(Nc2ccnc(Nc3cc(Cl)cc(Cl)c3)n2)c1` [GSK175726] here?
A: Its value is 14%.

Q: How did the “%Inh” value turn out when `O=C(Nc1ccc2c(c1)OCO2)NC1CCN(c2ccnc(Nc3ccc(F)cc3)n2)C1` (stereo not shown) [GSK1379724] was run?
A: Its value is 0%.

Q: For `CS(=O)(=O)c1ccc(-c2c(-c3ncn[nH]3)sc(N3CCOCC3)c2C#N)cc1`, which “%Inh” value is on record?
A: Its value is 0%.

Q: With `COc1ccc(C2=C(Nc3cccc(C(=O)O)c3)C(=O)NC2=O)cc1` [SB-390765] as the molecule, how does the “%Inh” value read?
A: Its value is 11%.

Q: With `CS(=O)(=O)c1ccc(-c2nc3n(c2-c2ccncc2)CCC3)cc1` [SKF-105942] as the molecule, how does the “%Inh” value read?
A: The value was 0%.

Q: `C[C@@H]1CCCCN1c1cc(-c2ccc3c(N)n[nH]c3c2)nc(N)n1` [GSK2258759] was tested. Which “%Inh” value did it give?
A: Its value is 0%.

Q: How did the “%Inh” value turn out when `COc1ccc2nc(-c3cccc(C)n3)nc(Nc3ccncc3)c2c1` [GSK204919] was run?
A: Its value is 0%.

Q: Which “%Inh” value does the source give for `O=S(=O)(c1ccc(-c2ccnc3[nH]ccc23)cc1)N1CCCC1` [GSK846226] here?
A: The value was 5%.

Q: With `Cn1ccc2ncnc(Oc3ccc(NC(=O)Nc4ccccc4)cc3)c21` as the molecule, how does the “%Inh” value read?
A: The value was 0%.

Q: How did the “%Inh” value turn out when `Cc1ccc(C(=O)Nc2ccc(Nc3ccnc4cc(-c5ccccn5)ccc34)cc2O)cc1.Cl` [GW440146] was run?
A: The value was 9%.

Q: With `COc1ccc(CNC(=O)NC2CCN(c3ccnc(Nc4cc(OC)c(OC)c(OC)c4)n3)C2)cc1` (stereo not shown) [GSK1379748] as the molecule, how does the “%Inh” value read?
A: Its value is 12%.

Q: `Cc1cc(-c2ccc3c(c2)CC[C@@H](N[C@@H](C)c2ccccc2)C3)cnc1N.Cl` [GW412617] was tested. Which “%Inh” value did it give?
A: The value was 0%.

Q: With `Cl.O=C(Nc1cccc(-c2nn3ncccc3c2-c2ccnc(Nc3cccnc3)n2)c1)c1c(F)cccc1F` [GSK312879] as the molecule, how does the “%Inh” value read?
A: The value was 0%.

Q: With `COC(=O)c1c(-c2ccccc2)c2cc(OC)ccc2c(=O)n1Cc1ccccc1` as the molecule, how does the “%Inh” value read?
A: The value was 8%.

Q: With `O=C(Nc1n[nH]c2nc(-c3nccs3)c(Br)cc12)C1CC1` [SB-742251] as the molecule, how does the “%Inh” value read?
A: The value was 0%.

Q: With `COc1cc(Nc2nccc(N3CCC(NC(=O)Nc4cc(C)ccc4C)C3)n2)cc(OC)c1OC` (stereo not shown) [GSK1379762] as the molecule, how does the “%Inh” value read?
A: Its value is 0%.

Q: How did the “%Inh” value turn out when `COc1cccc(NC(=O)NC2CCN(c3ccnc(Nc4ccc(F)cc4)n3)C2)c1` (stereo not shown) [GSK1379721] was run?
A: The value was 25%.

Q: How did the “%Inh” value turn out when `Cl.Oc1ccc(-c2nc(-c3ccccc3)[nH]c2-c2ccncc2)cc1` [SB-428218] was run?
A: Its value is 8%.

Q: `Cc1ccc(-c2cc(-c3c[nH]nc3-c3ccccn3)ccn2)cc1` [GW684088] was tested. Which “%Inh” value did it give?
A: Its value is 12%.

Q: `Nc1ncnc2[nH]c(-c3ccccc3)nc12` [AH5015] was tested. Which “%Inh” value did it give?
A: Its value is 0%.

Q: For `O=C(Nc1n[nH]c2cc(-c3cccc(F)c3F)ccc12)C1CC1` [SB-733894], which “%Inh” value is on record?
A: The value was 0%.

Q: With `Cc1ccc(NC(=O)Nc2cc(C(C)(C)C)nn2-c2ccccc2)cc1` [GSK1014915] as the molecule, how does the “%Inh” value read?
A: The value was 0%.

Q: With `Cc1cccc(-c2nc(C)cc(Nc3ccncc3)n2)n1` [GSK257997] as the molecule, how does the “%Inh” value read?
A: The value was 8%.

Q: For `Cn1cncc1-c1ccc2ncnc(Nc3ccc(OCc4ccccc4)cc3)c2c1` [GW320571], which “%Inh” value is on record?
A: The value was 0%.

Q: With `CCn1c(-c2ccccn2)nc2cnccc21` [SB-736398] as the molecule, how does the “%Inh” value read?
A: The value was 0%.

Q: `Cc1c(Cn2ccn3c(=O)cc(N4CCOCC4)nc23)cccc1C(F)(F)F` [GSK2289044] was tested. Which “%Inh” value did it give?
A: Its value is 10%.

Q: How did the “%Inh” value turn out when `O=C(O)COc1ncnc2cc(-c3ccc4[nH]ncc4c3)sc12` was run?
A: Its value is 0%.

Q: With `O=C(Nc1ccccc1)Nc1cccc(Oc2ccc3nccn3n2)c1` as the molecule, how does the “%Inh” value read?
A: The value was 24%.

Q: How did the “%Inh” value turn out when `Cc1ccccc1-n1cnc2c(N)ncnc21` [SKF-97510] was run?
A: The value was 0%.

Q: Which “%Inh” value does the source give for `CC(=O)Nc1nc2cnc(Nc3cc(NC(=O)c4cccc(CCC#N)c4)ccc3C)nc2s1` here?
A: The value was 0%.

Q: `CC1=C(C(=O)Nc2cc3cn[nH]c3cc2F)C(c2ccc(C(F)(F)F)cc2)CC(=O)N1` (stereo not shown) [GSK429286] was tested. Which “%Inh” value did it give?
A: The value was 0%.

Q: `COc1ccc(Nc2nccc(-c3cccc(NC(=O)c4cc5cc(F)ccc5[nH]4)c3)n2)cc1` [GSK1229782] was tested. Which “%Inh” value did it give?
A: The value was 12%.

Q: With `O=C1NC(=O)C(N2CCc3ccccc32)=C1c1ccccc1Cl` [SB-373598] as the molecule, how does the “%Inh” value read?
A: Its value is 2%.

These molecules were tested on T2, LOK. Details: concentration: 1 μM, replicates: in singlicate; n = 1.
T2 construct: gene STK10

Q: For `CN1C(=O)C(Nc2ccc(Cl)c(C(=O)O)c2)=C(c2ccc(Cl)cc2)C1=O` [SB-404290], which “%Inh” value is on record?
A: Its value is 4%.

Q: For `Cc1nnc(-c2ccc3occ(-c4ccc(S(C)=O)cc4)c3c2)[nH]1` (stereo not shown), which “%Inh” value is on record?
A: The value was 98.7%.

Q: For `Clc1cc(Cl)cc(Nc2ccnc(Nc3cc(Cl)cc(Cl)c3)n2)c1` [GSK175726], which “%Inh” value is on record?
A: The value was 0%.

Q: With `O=C(Nc1ccc2c(c1)OCO2)NC1CCN(c2ccnc(Nc3ccc(F)cc3)n2)C1` (stereo not shown) [GSK1379724] as the molecule, how does the “%Inh” value read?
A: Its value is 0%.

Q: `CS(=O)(=O)c1ccc(-c2c(-c3ncn[nH]3)sc(N3CCOCC3)c2C#N)cc1` was tested. Which “%Inh” value did it give?
A: Its value is 31%.

Q: For `COc1ccc(C2=C(Nc3cccc(C(=O)O)c3)C(=O)NC2=O)cc1` [SB-390765], which “%Inh” value is on record?
A: Its value is 28%.

Q: With `CS(=O)(=O)c1ccc(-c2nc3n(c2-c2ccncc2)CCC3)cc1` [SKF-105942] as the molecule, how does the “%Inh” value read?
A: Its value is 0%.

Q: For `C[C@@H]1CCCCN1c1cc(-c2ccc3c(N)n[nH]c3c2)nc(N)n1` [GSK2258759], which “%Inh” value is on record?
A: Its value is 0%.

Q: How did the “%Inh” value turn out when `COc1ccc2nc(-c3cccc(C)n3)nc(Nc3ccncc3)c2c1` [GSK204919] was run?
A: Its value is 0%.

Q: With `O=S(=O)(c1ccc(-c2ccnc3[nH]ccc23)cc1)N1CCCC1` [GSK846226] as the molecule, how does the “%Inh” value read?
A: The value was 0%.

Q: How did the “%Inh” value turn out when `Cn1ccc2ncnc(Oc3ccc(NC(=O)Nc4ccccc4)cc3)c21` was run?
A: Its value is 94.8%.

Q: Which “%Inh” value does the source give for `Cc1ccc(C(=O)Nc2ccc(Nc3ccnc4cc(-c5ccccn5)ccc34)cc2O)cc1.Cl` [GW440146] here?
A: The value was 14%.

Q: With `COc1ccc(CNC(=O)NC2CCN(c3ccnc(Nc4cc(OC)c(OC)c(OC)c4)n3)C2)cc1` (stereo not shown) [GSK1379748] as the molecule, how does the “%Inh” value read?
A: Its value is 0%.

Q: With `Cc1cc(-c2ccc3c(c2)CC[C@@H](N[C@@H](C)c2ccccc2)C3)cnc1N.Cl` [GW412617] as the molecule, how does the “%Inh” value read?
A: Its value is 0%.

Q: With `Cl.O=C(Nc1cccc(-c2nn3ncccc3c2-c2ccnc(Nc3cccnc3)n2)c1)c1c(F)cccc1F` [GSK312879] as the molecule, how does the “%Inh” value read?
A: Its value is 0%.

Q: Which “%Inh” value does the source give for `COC(=O)c1c(-c2ccccc2)c2cc(OC)ccc2c(=O)n1Cc1ccccc1` here?
A: Its value is 9%.

Q: How did the “%Inh” value turn out when `O=C(Nc1n[nH]c2nc(-c3nccs3)c(Br)cc12)C1CC1` [SB-742251] was run?
A: The value was 0%.

Q: With `COc1cc(Nc2nccc(N3CCC(NC(=O)Nc4cc(C)ccc4C)C3)n2)cc(OC)c1OC` (stereo not shown) [GSK1379762] as the molecule, how does the “%Inh” value read?
A: Its value is 25%.

Q: With `COc1cccc(NC(=O)NC2CCN(c3ccnc(Nc4ccc(F)cc4)n3)C2)c1` (stereo not shown) [GSK1379721] as the molecule, how does the “%Inh” value read?
A: The value was 0%.

Q: For `Cl.Oc1ccc(-c2nc(-c3ccccc3)[nH]c2-c2ccncc2)cc1` [SB-428218], which “%Inh” value is on record?
A: Its value is 0%.

Q: With `Cc1ccc(-c2cc(-c3c[nH]nc3-c3ccccn3)ccn2)cc1` [GW684088] as the molecule, how does the “%Inh” value read?
A: The value was 0%.

Q: For `Nc1ncnc2[nH]c(-c3ccccc3)nc12` [AH5015], which “%Inh” value is on record?
A: The value was 0%.

Q: For `O=C(Nc1n[nH]c2cc(-c3cccc(F)c3F)ccc12)C1CC1` [SB-733894], which “%Inh” value is on record?
A: The value was 0%.

Q: `Cc1ccc(NC(=O)Nc2cc(C(C)(C)C)nn2-c2ccccc2)cc1` [GSK1014915] was tested. Which “%Inh” value did it give?
A: The value was 60%.

Q: How did the “%Inh” value turn out when `Cc1cccc(-c2nc(C)cc(Nc3ccncc3)n2)n1` [GSK257997] was run?
A: Its value is 0%.

Q: How did the “%Inh” value turn out when `Cn1cncc1-c1ccc2ncnc(Nc3ccc(OCc4ccccc4)cc3)c2c1` [GW320571] was run?
A: Its value is 2%.

Q: How did the “%Inh” value turn out when `CCn1c(-c2ccccn2)nc2cnccc21` [SB-736398] was run?
A: The value was 0%.

Q: `Cc1c(Cn2ccn3c(=O)cc(N4CCOCC4)nc23)cccc1C(F)(F)F` [GSK2289044] was tested. Which “%Inh” value did it give?
A: Its value is 0%.

Q: `O=C(O)COc1ncnc2cc(-c3ccc4[nH]ncc4c3)sc12` was tested. Which “%Inh” value did it give?
A: The value was 2%.

Q: How did the “%Inh” value turn out when `O=C(Nc1ccccc1)Nc1cccc(Oc2ccc3nccn3n2)c1` was run?
A: The value was 18%.

Q: Which “%Inh” value does the source give for `Cc1ccccc1-n1cnc2c(N)ncnc21` [SKF-97510] here?
A: The value was 0%.

Q: How did the “%Inh” value turn out when `CC(=O)Nc1nc2cnc(Nc3cc(NC(=O)c4cccc(CCC#N)c4)ccc3C)nc2s1` was run?
A: The value was 0%.

Q: For `CC1=C(C(=O)Nc2cc3cn[nH]c3cc2F)C(c2ccc(C(F)(F)F)cc2)CC(=O)N1` (stereo not shown) [GSK429286], which “%Inh” value is on record?
A: Its value is 0%.

Q: With `COc1ccc(Nc2nccc(-c3cccc(NC(=O)c4cc5cc(F)ccc5[nH]4)c3)n2)cc1` [GSK1229782] as the molecule, how does the “%Inh” value read?
A: The value was 0%.

Q: `O=C1NC(=O)C(N2CCc3ccccc32)=C1c1ccccc1Cl` [SB-373598] was tested. Which “%Inh” value did it give?
A: The value was 10%.

Source: paper PMC5540273 (PLoS ONE, 2017)
